The full ranking holds about 16,000 sequences; the median of “rpm ratio (pull-down/input)” is about 0.5, and the highest 2% start at about 5.5. The sample as a whole holds a higher share of the highest values than the screen did.
Each sequence was assayed against T1, MBP-FoxP3dN (Mus musculus, UniProt Q99JB6 188-423) (assay: PD-seq (MBP pull-down with sequencing); 20 mM Tris-HCl pH 7.5, 100 mM NaCl, 1.5 mM MgCl2, 0.4 uM protein, 0.1 uM dsDNA library, 30 min, room temperature, amylose pull-down; high values mean tight binding). Conditions: protein: recombinant; tags: His6-MBP; chain copies: 2; dsDNA, one strand shown.
T1 sequence: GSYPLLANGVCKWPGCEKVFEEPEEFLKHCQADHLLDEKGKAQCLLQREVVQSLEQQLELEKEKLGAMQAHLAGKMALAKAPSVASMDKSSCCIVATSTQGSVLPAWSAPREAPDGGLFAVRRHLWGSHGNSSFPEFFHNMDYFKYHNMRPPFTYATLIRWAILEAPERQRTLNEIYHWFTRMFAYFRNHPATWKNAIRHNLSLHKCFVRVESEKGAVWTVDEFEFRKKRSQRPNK
Procedure, shortened: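 E. coli-expressed mouse FoxP3 or FoxP1 fragment, N-terminus removed and tagged with His6-MBP, was used at 0.4 µM against 0.1 µM of a Klenow-filled degenerate double-stranded DNA library. After 30 min at room temperature in Tris pH 7.5 buffer with NaCl and MgCl2, complexes were pulled down on amylose resin and washed three times. Binding is pull-down over input reads-per-million enrichment from pooled replicates of the proteinase K-released, PCR-barcoded, Illumina-sequenced DNA.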

Row | Sequence | binding signal
1 | GATGATTGTTCTCCCAGCTGATGAATTATGCATGTCGAGTAAACAAATTTTCCTAATCTTTCTGTTCAAGCGCCATCTAC | 6.46 RPM ratio (pull-down/input)
2 | GATGATTGTTCTCCCAGCTGATGAATTTATCTAATCGAGTAAACAAATTTTCCTAATCTTTCTGTTCAAGCGCCATCTAC | 0.706 RPM ratio (pull-down/input)
3 | GATGATTGTTCTCCCAGCTGATGAATTTTTCTACTCGAGTAAACAAATTTTCCTAATCTTTCTGTTCAAGCGCCATCTAC | 0.279 RPM ratio (pull-down/input)
4 | GATGATTGTTCTCCCAGCTGATGAATTTAGAGGCTCGAGTAAACAAATTTTCCTAATCTTTCTGTTCAAGCGCCATCTAC | 0.583 RPM ratio (pull-down/input)
5 | GATGATTGTTCTCCCAGCTGATGAATTCGAGTTTTCGAGTAAACAAATTTTCCTAATCTTTCTGTTCAAGCGCCATCTAC | 0.651 RPM ratio (pull-down/input)
6 | GATGATTGTTCTCCCAGCTGATGAATTGTAATGCTCGAGTAAACAAATTTTCCTAATCTTTCTGTTCAAGCGCCATCTAC | 1.07 RPM ratio (pull-down/input)
7 | GATGATTGTTCTCCCAGCTGATGAATTTTTGTTCTCGAGTAAACAAATTTTCCTAATCTTTCTGTTCAAGCGCCATCTAC | 0.494 RPM ratio (pull-down/input)
8 | GATGATTGTTCTCCCAGCTGATGAATTCGGCACTTCGAGTAAACAAATTTTCCTAATCTTTCTGTTCAAGCGCCATCTAC | 0.811 RPM ratio (pull-down/input)
9 | GATGATTGTTCTCCCAGCTGATGAATTATTCGCATCGAGTAAACAAATTTTCCTAATCTTTCTGTTCAAGCGCCATCTAC | 1.12 RPM ratio (pull-down/input)
10 | GATGATTGTTCTCCCAGCTGATGAATTTTTGTATTCGAGTAAACAAATTTTCCTAATCTTTCTGTTCAAGCGCCATCTAC | 2.57 RPM ratio (pull-down/input)
11 | GATGATTGTTCTCCCAGCTGATGAATTTCCTGCATCGAGTAAACAAATTTTCCTAATCTTTCTGTTCAAGCGCCATCTAC | 0.719 RPM ratio (pull-down/input)
12 | GATGATTGTTCTCCCAGCTGATGAATTGACTCTCTCGAGTAAACAAATTTTCCTAATCTTTCTGTTCAAGCGCCATCTAC | 0.425 RPM ratio (pull-down/input)
13 | GATGATTGTTCTCCCAGCTGATGAATTGAGGACGTCGAGTAAACAAATTTTCCTAATCTTTCTGTTCAAGCGCCATCTAC | 0.248 RPM ratio (pull-down/input)
14 | GATGATTGTTCTCCCAGCTGATGAATTAGGATGTTCGAGTAAACAAATTTTCCTAATCTTTCTGTTCAAGCGCCATCTAC | 0.82 RPM ratio (pull-down/input)
15 | GATGATTGTTCTCCCAGCTGATGAATTATTAGCGTCGAGTAAACAAATTTTCCTAATCTTTCTGTTCAAGCGCCATCTAC | 0.786 RPM ratio (pull-down/input)
16 | GATGATTGTTCTCCCAGCTGATGAATTCTGCATGTCGAGTAAACAAATTTTCCTAATCTTTCTGTTCAAGCGCCATCTAC | 5.95 RPM ratio (pull-down/input)
17 | GATGATTGTTCTCCCAGCTGATGAATTTAGATTATCGAGTAAACAAATTTTCCTAATCTTTCTGTTCAAGCGCCATCTAC | 1.31 RPM ratio (pull-down/input)
18 | GATGATTGTTCTCCCAGCTGATGAATTTGTTTAGTCGAGTAAACAAATTTTCCTAATCTTTCTGTTCAAGCGCCATCTAC | 7.22 RPM ratio (pull-down/input)

Source: article PMC12820563, “FoxP3 forms a head-to-head dimer in vivo and stabilizes its multimerization on adjacent microsatellites”
